# Hits are enriched below; roughly 1.1% of the tested compounds scored in any of these assays.
# OPRM1-OPRD1 inv: inverse agonists of human mu-delta opioid receptor heterodimerization. hit rate 0.21% among 340,000. inhibition, % at 9.3 µM. P35372+P41143. cell-based MOR-DOR heterodimer luminescence, inverse agonism. AID 504357; in the data active = inhibition above about 22%, passing the limit was not always enough;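 note: 0% = cells with DMSO and 100% = wells without cells with DMSO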
# MOR-DOR ag-1: agonists of human mu-delta opioid receptor heterodimerization. P35372+P41143. cells, OPRM1-OPRD1 heterodimerization, luminescence. activation, % at 9.3 µM. hit rate 0.3% among 340,000;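 note: 0% = vehicle-treated cells and 100% = reference agonist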
# HTR5A ag ctr: HTR5A agonism, opioid heterodimer counter-screen; activation, % at 9.3 µM; hit rate 0.61% among 340,000; P47898; HTR5A agonist assay, luminescence, cell-based; in the data active = activation mostly above about 9.5%, no sharp cut-off; inactive = mostly below about 7.6%;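 note: 0% = cells with vehicle only and 100% = reference agonist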
# HTR5A inv ag: counter-screen for OPRM1-OPRD1 inverse agonists: human HTR5A inverse agonism. HTR5A cell line, luminescence. AID 504634. hit rate 0.083% among 340,000. inhibition, % at 9.3 µM; in the data active = inhibition mostly above about 23%, no sharp cut-off; inactive = mostly below about 18%;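 note: 0% = cells with DMSO and 100% = no-cell wells with DMSO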
# MOR-DOR ag-2: opioid heterodimer agonism, HTR5A counter-screen. U2OS counter-screen cells, complementation luminescence, 3 h. AID 504913. hit rate 13% among 800. activation, % at 9.3 µM. shares compounds with HTR5A ag ctr
# HTR5A ag conf: confirmation of human HTR5A agonists; HTR5A agonist cell assay, luminescence; shares compounds with HTR5A ag ctr; hit rate 17% among 800; activation, % at 9.3 µM; in the data active = activation above about 17%;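 note: 0% = cells with vehicle only and 100% = full reference agonist response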
# * marks the source's active call; other numbers are inactive results; x = no result shown. Cut-off read from the data, not from the text of the source, unless noted: active = activation above about 18%; inactive = the rest.
SMILES,OPRM1-OPRD1 inv,MOR-DOR ag-1,HTR5A ag ctr,HTR5A inv ag,MOR-DOR ag-2,HTR5A ag conf
CCN(CC(=O)Nc1ccc(NC(C)=O)cc1)C(=O)COc1ccc(C(=O)c2ccccc2)cc1,1.0,-0.2,-2.7,9.9,x,x
O=C(O/N=C(\c1ccccc1)c1ccccn1)c1cccc2ccccc12,-9.1,1.8,39.2*,-96.8,133.2*,4.1
O=C(c1ccco1)N1CCN(C(=O)c2ccc(-c3cccc(C(F)(F)F)c3)o2)CC1,9.3,-1.4,35.3*,-92.1,0.2,23.4*
Nc1ncnc2nc(N3CCN(C(=O)c4ccccc4)CC3)[nH]c12,17.1,-3.0,18.6*,-47.1,-0.4,-0.7
O=C(c1ccc(Cl)c(S(=O)(=O)N2CCCC2)c1)N1CCN(c2ccccc2F)CC1,-9.6,2.0,20.9*,-67.8,-3.4,-8.1
CCOc1ccc(S(=O)(=O)N=C(c2ccccc2)N2CCOCC2)cc1,6.4,-1.2,1.2,-4.4,x,x
O=C(COC(=O)c1cnccn1)c1ccc([N+](=O)[O-])cc1,22.0,-4.2,-2.2,-19.9,x,x
Cn1c(NC(=O)Cc2cccs2)cc(=O)n(C)c1=O,10.9,-2.1,19.0*,-53.3,0.6,-0.2
CCC1C(=O)Nc2nc(-c3ccccc3)c(-c3ccccc3)n2N=C1C (stereo unspecified),-14.2,3.4,0.2,-4.2,x,x
CCOC(=O)c1coc(C(=O)OCC)c1C(=O)OCC,20.6,-4.2,1.9,-7.3,x,x
CN(c1ccccc1)S(=O)(=O)c1cccc(C(=O)NCCc2c[nH]c3ccccc23)c1,8.3,-1.6,26.7*,-72.9,57.0*,0.6
Nn1c(SCc2cccc(Br)c2)nnc1-c1cccnc1,12.0,-2.5,-0.8,2.6,x,x
CCCc1[nH]n(-c2ccc([N+](=O)[O-])cc2)c(=O)c1C=NCCc1c[nH]c2ccccc12,-6.7,1.4,19.8*,-43.6,5.1,4.6
Cc1ccc(CN2C(=O)C(CC(C)C)Nc3ncnc(N4CCN(c5ccccc5)CC4)c32)cc1 (stereo unspecified),7.6,-1.3,4.7,9.1,x,x
COc1ccc(-c2ccc3c(c2)O/C(=C\c2ccsc2)C3=O)cn1,13.5,-2.9,1.1,-1.1,x,x
COc1cc(/C=N/N=C2/C(=O)Nc3ccccc32)ccc1O,13.4,-2.6,-4.7,12.3,x,x
CCOc1cc(CNCC2CCCN2CC)cc(Cl)c1OC (stereo unspecified),6.1,-1.1,19.3*,-52.7,1.1,1.4
COc1ccccc1CC(=O)N(Cc1ccccc1)c1ccc(C)cc1,-22.9,4.5,-1.6,3.8,x,x
CCc1nc2oc3ccccc3c(=O)c2c(=O)n1CCOC,0.7,-0.1,2.7,-22.1,x,x
CCCCCC(C)NC(=S)NC(=O)c1cc(S(=O)(=O)N2CCOCC2)ccc1C (stereo unspecified),6.2,-1.2,14.6*,-23.3,1.4,8.7
Cc1ccc(C(=O)OCC(=O)N(C)c2c(N)n(Cc3ccccc3)c(=O)[nH]c2=O)s1,4.3,-0.7,2.0,-3.9,x,x
O=C(NCCn1cccn1)C1CCC(=O)N(CC2CCCCC2)C1 (stereo unspecified),18.6,-3.6,25.4*,-61.1,1.1,-1.0
COc1ccccc1-n1nnnc1SCC(=O)NCC1(N2CCOCC2)CCCCC1,-13.8,3.3,-1.9,5.2,x,x
O=C(O)c1nccnc1C(=O)NCCc1c[nH]c2ccccc12,17.9,-3.4,15.9*,-5.3,-0.1,11.8
CC(C(=O)NC1C=CS(=O)(=O)C1)N1C(=O)/C(=C/c2cccc(Cl)c2)SC1=S (stereo unspecified),0.6,-0.1,14.7*,-17.4,38.3*,1.9
SMILES,OPRM1-OPRD1 inv,MOR-DOR ag-1,HTR5A ag ctr,HTR5A inv ag,MOR-DOR ag-2,HTR5A ag conf
CC(c1ccccc1)N1C(=O)c2ccccc2C1O (stereo unspecified),6.4,-1.2,-2.4,-17.2,x,x
O=C1CC(c2cccc(Cl)c2)Cc2nc(N3CCN(c4ccccc4)CC3)ncc21 (stereo unspecified),6.9,-1.6,16.8*,-42.0,1.7,2.4
COc1ccc2[nH]c3c(c2c1)CCNC3(C)CCc1ccc(Cl)nc1 (stereo unspecified),4.8,-0.8,20.8*,-80.7,2.3,33.8*
C=C1C(=O)OC2C1CCC(C)C1C=CC(=O)C12C (stereo unspecified),-5.9,1.1,-1.7,6.8,x,x
O=c1[nH]cnc(O)c1C(c1ccc2c(c1)OCO2)c1c(O)nc[nH]c1=O,8.5,-1.6,16.7*,-3.4,0.3,2.2
O=C(Nc1ccc(C(=O)N2CCCC2)cc1)c1ccccc1[N+](=O)[O-],-1.9,0.4,18.5*,25.8,-0.3,5.4
COc1cccc(NC(=O)[C@H](NC(=O)[C@@H]2Cc3ccccc3CN2)c2ccccc2)c1,-4.4,0.9,1.8,2.3,x,x
CCOc1ccc(CNC(=O)NS(=O)(=O)c2ccc(OC)cc2)cc1,-5.3,1.0,15.4*,-49.8,23.3*,4.4
C=CCn1c(N)c(C(=O)OC(C)CC)c2nc3ccccc3nc21 (stereo unspecified),12.3,-2.2,0.4,-32.6,x,x
COCCN(C(=O)COC(=O)c1ccc(C=O)cc1)c1c(N)n(Cc2ccccc2)c(=O)[nH]c1=O,11.9,-2.2,3.2,-2.3,x,x
COc1cc(C(=O)OCC(=O)c2ccc(S(=O)(=O)N3CCCCC3)cc2)cc(OC)c1OC,30.8,-8.2,-3.4,0.7,x,x
C/C(=N/NC(=O)CNc1ccc(C)cc1)c1ccc(Br)s1,-0.8,0.1,24.0*,-51.1,1.3,38.1*
CN(CC(=O)Nc1ccc(Cl)cc1)C(=O)CCc1nc2sc3c(c2c(=O)[nH]1)CCCC3,-65.5,10.1,20.9*,-46.1,5.5,14.9
CCSc1nnc2c(n1)OC(C)(C)Nc1ccccc1-2,0.3,-0.1,9.6,-10.3,x,x
O=c1c(Cc2ccc(F)cc2)c(O)ccn1Cc1ccc(Cl)cc1Cl,4.7,-0.9,20.1*,-51.7,2.5,47.3*
CCn1c(C)nc2cc(C(=O)N/N=C/c3ccc(OC)c(O)c3)ccc21,-0.6,0.1,14.4*,-27.0,0.0,-1.2
O=C(Nc1ccc2c(c1)OCO2)c1cc(-c2ccccc2Cl)on1,-46.1,7.3,17.2*,-33.9,0.3,3.6
CCCCCCCCCCCCCCCC[n+]1ccc(/C=N/O)cc1,-24.0,4.6,26.3*,-39.9,16.0,9.2
COc1cccc(C2N(Cc3ccccc3)C(=O)C2(F)F)c1OC (stereo unspecified),-3.2,0.5,16.3*,-46.3,1.5,-4.9
Cc1cc(NS(=O)(=O)c2ccc(NC(=O)COc3ccc(Cl)cc3Cl)cc2)no1,15.6,-3.0,19.7*,-47.4,3.7,8.3
CCOC(=O)c1c(S(=O)(=O)N2CCN(c3ccc(C(C)=O)cc3)CC2)c(C)n(C)c1C,4.5,-0.9,1.7,-6.5,x,x
Cc1cc(/C=C(\C#N)C(=O)NCCc2c[nH]c3ccccc23)c(C)n1C,6.7,-1.3,66.2*,-172.3,-1.2,-4.6
COc1ccc(/C(=N/Nc2ncnc3ccccc23)C(=O)O)cc1,-9.8,1.9,7.6,0.9,x,x
CN(C)c1ccc(NC(=S)N2CCN(c3ncc(C(F)(F)F)cc3Cl)CC2)cc1,-10.9,2.0,15.8*,-10.0,1.5,5.5
O=C(CCC(=O)c1ccccc1)NCCc1c[nH]c2ccccc12,7.7,-1.4,93.5*,-292.6,2.1,89.1*
CCOc1nc(CC(C)C)c2c(c1C#N)CC(C)(C)OC2,-23.0,4.3,16.2*,2.9,6.0,-0.7

# Screening results (PubChem)
